This is an account of results in PubChem BioAssay.

“And” between values parts separate entries of the source, which are not always exact repeats. Identical values can stand only once. The source made the active and inactive calls.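 Rule for the calls, unless noted: active = inhibition at or above 50% relative to wild type and mutant plate controls; inactive = inhibition below 50%.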

Assay [1] can be described thus: inhibitors of TNFa-induced NFkB p65 translocation, primary screen, imaging, HUVEC, MLSMR starter and 10KST1 sets (AID 438;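 active = inhibition above 20% together with a positive visual image hit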;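 note: compound added about 3h40 before a 20 min TNFalpha stimulation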;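 for inhibition: signal is the nuclear over cytoplasmic p65 intensity ratio per well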). Particulars: HUVEC TNFa-induced p65 nuclear translocation; cell count: measured here: nuclei count (cytotoxicity indicator), at 2.08 µM; inhibition: at 2 µM, stronger effect = higher value, 0% TNFa-plus-vehicle, 100% no-TNFa wells.
The nature of assay [2]: reduction of polyQ htt aggregates in cells – imaging, exon1htt(103Q)mCFP cells, high-content imaging, primary screen (AID 483;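 active = visual image review flags a hit and inhibition of aggregation exceeds 20%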;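 note: compound exposure lasted 3 days before fixation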;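 for nuclei count: percent of the per-plate median nuclei count of sample wells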). Particulars: exon1htt(103Q)mCFP cell line, aggregate imaging, at 2 µM; inhibition of aggregation: stronger effect = higher value; nuclei count: measured here: cell count, toxicity.
A short description of assay [3]: endothelial E-selectin expression blockers – imaging, HUVEC, immunofluorescence, MLSMR starter and 10KST1 sets, primary screen (AID 487;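 active = visually confirmed hit in the image check and inhibition above 20%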;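 for inhibition: signal is fraction of cell area covered by stained E-selectin grains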;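 for nuclei count: 100% = median nuclei count of all wells on the same plate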). To be noted: HUVEC TNFalpha-induced E-selectin immunofluorescence imaging, at 2 µM; inhibition: stronger effect = higher value; nuclei count: measured here: cell number, toxicity.
Assay [4] in a line: Primary imaging screen for DUSP6 inhibitors that restore phospho-Erk in transfected HeLa cells, chemical complementation (AID 609;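 active = compounds giving at least 50% inhibition in the cell-based MKP-3 phosphatase rescue imaging test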;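 for inhibition: phospho-Erk level distribution per well compared with pooled transfected vehicle control wells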). To be noted: HeLa MKP-3 transfected, phospho-Erk imaging KS statistic, at 10 µM, cells stimulated with TPA for 15 min.
The target in assay [5] is Dual specificity protein phosphatase 6 (Homo sapiens) (UniProt Q16828). The assay is described as above. To be noted: HeLa MKP-3 transfected, phospho-Erk imaging KS statistic; at 10 µM; stronger effect = higher value; cells stimulated with TPA for 15 min.
In assay [6] the target is Voltage-gated potassium channel subunit beta-2 (Rattus norvegicus) (UniProt P62483). Briefly: inhibitors of rat Kvbeta2 reductase activity – biochemical, NADPH fluorescence, primary screen (AID 622;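 active = fluorescence slope higher than the sample average by over 3 SD, cut at about -0.22 in these data, passing the limit was not always enough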;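 note: slope of raw intensity against log time taken from 70 to 1610 s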). To be noted: recombinant KvBeta, 4-cyanobenzaldehyde reduction, at 10 µM, stronger effect = higher value.
Assay [7] shares this target. Briefly: enhancers of rat Kvbeta2 NADPH turnover – biochemical, NADPH fluorescence, primary screen (AID 623;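 active = NADPH fluorescence slope more negative than the mean of all samples by about 3 SD, 99.7% confidence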;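 note: fluorescence intensity change per second fitted from 20 to 320 s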). Particulars: Recombinant KvBeta, NADPH fluorescence decrease slope, 10 min; at 10 µM; stronger effect = lower value.
Assay [8] concerns the target Alpha-2C adrenergic receptor (Homo sapiens) (UniProt P18825). Briefly: compounds altering alpha2C-coupled GIRK flux – cell-based, HEK293 alpha2C/GIRK1/2, thallium flux, primary screen (AID 624;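 active = fluorescence slope after compound addition differing from the mean of all screened samples at 99.7% confidence, in either direction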;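 note: slope of fluorescence ratio to pre-addition baseline per second over 15 to 24 s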). Particulars: thallium flux BTC fluorescence, at 10 µM, actives lie on both sides.
Assay [9] in a line: inhibitors of larval lipid processing in zebrafish, primary screen, whole organism, PED6 fluorescence, gall bladder and intestine (AID 686;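 active = a full or partial loss of lipid-probe fluorescence in the fish gall bladder, intestine or both, judged by eye; inactive = no fluorescence loss, or compound toxic to the fish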;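 note: larvae 5 to 7 days old with five fish per well; signal comes from phospholipase A2 cleavage of quenched PED6 carried via bile; overnight exposure to compound and PED6 before scoring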). Particulars: Zebrafish larvae PED6 lipid processing, fluorescence scoring; screened at 20 µM (by protocol).
The nature of assay [10]: loss of swimming-algae plug formation – whole organism, Chlamydomonas reinhardtii, WT vs cilia-less mutant, absorbance, 96-well, primary screen (AID 463189).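 Note: 0% = wild type cc124 cells in DMSO and 100% = ciliumless bld1 mutant cells.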 To be noted: Chlamydomonas reinhardtii gravitaxis, OD600 absorbance, 2 days; at 10 µM; stronger effect = higher value.
Assay [11] is described as follows: blockers of RIG-like receptor reporter activation – cell-based, Sendai virus stimulus, luciferase, 10K MLSCN set, TLR/RLR signaling modifier project, primary screen (AID 602276;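 active = inhibition at or above 50% at 10 µM; inactive = inhibition below 50%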;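 note: firefly luciferase from ISG56 promoter only with Renilla not read in this screen; 0% = Sendai virus plus DMSO and 100% = medium plus DMSO without virus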). Particulars: HEK293 RL24 IRF3 luciferase reporter, at 10 µM, stronger effect = higher value. Background: Reporter assays use an easily measured gene product as a stand-in for the process of interest.

Assay [12] can be described thus: TLR3 IRF3 reporter activation blockers – cell-based, poly I:C stimulus, luciferase, 10K MLSCN set, primary screen (AID 602277;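 active = inhibition of the reporter signal at or above 50%; inactive = inhibition below 50%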). To be noted: HEK293-TLR3 RL24 IRF3 luciferase reporter, at 10 µM, stronger effect = higher value.
[13] abbreviates: measured here: cell density z-score.
Setting [14] is: measured here: nuclear c-Myc green intensity z-score.
Where [15] appears, read: measured here: nuclear pErk red intensity z-score, stronger effect = higher value.

Sequence of Dual specificity protein phosphatase 6 (Homo sapiens) (Q16828 whole entry, looked up): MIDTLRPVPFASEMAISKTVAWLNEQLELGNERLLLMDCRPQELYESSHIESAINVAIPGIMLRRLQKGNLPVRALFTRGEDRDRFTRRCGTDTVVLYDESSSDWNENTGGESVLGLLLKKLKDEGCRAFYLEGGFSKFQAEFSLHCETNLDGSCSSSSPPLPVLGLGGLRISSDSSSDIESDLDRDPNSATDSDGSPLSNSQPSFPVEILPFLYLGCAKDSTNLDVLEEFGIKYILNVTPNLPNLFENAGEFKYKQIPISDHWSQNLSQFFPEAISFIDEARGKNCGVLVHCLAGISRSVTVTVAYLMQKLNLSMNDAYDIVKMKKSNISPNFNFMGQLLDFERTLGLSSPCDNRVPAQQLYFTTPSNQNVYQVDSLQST
Sequence of Alpha-2C adrenergic receptor (Homo sapiens) (P18825 whole entry, looked up): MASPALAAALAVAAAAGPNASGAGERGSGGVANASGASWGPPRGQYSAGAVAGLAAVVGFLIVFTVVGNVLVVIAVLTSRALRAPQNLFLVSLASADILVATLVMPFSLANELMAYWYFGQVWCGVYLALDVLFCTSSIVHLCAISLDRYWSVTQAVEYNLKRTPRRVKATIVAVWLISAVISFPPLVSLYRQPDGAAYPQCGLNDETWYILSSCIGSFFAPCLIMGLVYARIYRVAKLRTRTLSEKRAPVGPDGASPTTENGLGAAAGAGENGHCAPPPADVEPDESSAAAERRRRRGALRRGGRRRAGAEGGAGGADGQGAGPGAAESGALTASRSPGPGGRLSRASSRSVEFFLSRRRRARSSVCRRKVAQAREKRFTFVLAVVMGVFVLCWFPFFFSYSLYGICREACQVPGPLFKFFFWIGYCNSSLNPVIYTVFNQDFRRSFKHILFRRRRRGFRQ
Sequence of Voltage-gated potassium channel subunit beta-2 (Rattus norvegicus) (P62483 whole entry, looked up): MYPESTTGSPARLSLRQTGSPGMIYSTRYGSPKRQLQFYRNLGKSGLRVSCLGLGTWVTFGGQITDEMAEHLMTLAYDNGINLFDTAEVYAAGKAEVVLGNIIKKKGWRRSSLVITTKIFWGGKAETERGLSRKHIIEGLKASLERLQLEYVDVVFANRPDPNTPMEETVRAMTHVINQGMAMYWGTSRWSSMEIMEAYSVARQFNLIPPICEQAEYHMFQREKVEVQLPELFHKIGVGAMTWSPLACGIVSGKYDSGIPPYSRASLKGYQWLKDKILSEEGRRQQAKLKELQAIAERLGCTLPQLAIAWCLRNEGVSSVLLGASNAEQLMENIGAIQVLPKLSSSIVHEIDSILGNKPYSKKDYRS

Take `CCn1cc(C(=O)O)c(=O)c2cc(F)c(N3CCNCC3)cc21`: the cell count in assay [1] was found to be 576. In addition, the inhibition – broadly, the relative decrease from the control value, in per cent – in assay [1] is -6.9% (inactive); in assay [3] it was -31% (inactive); in assay [5], -6.41% (inactive); in [10], -5.87% (inactive); in assay [11] it was -0.442% (inactive); in assay [12], 10.8% (inactive). Also, in [2], the inhibition of aggregation was 13% (inactive). The nuclei count came to 87.7% in assay [2] and 108% in assay [3]. The z-score is 0.515 in assay [4] (setting [13]), -1.04 in [4] (setting [14]) and 1.05 in assay [4] (setting [15]). For the same molecule, in assay [6], the fluorescence slope was -0.472 (inactive). Besides, the NADPH fluorescence slope in [7] was 1.5e-05 (inactive). For the same molecule, the slope in assay [8] was 0.00555 (inactive). In addition, the result in assay [9] was inactive.
In the case of `O=C(C1CCCCC1)N1CC(=O)N2CCc3ccccc3C2C1` (stereo not given), the cell count in assay [1] was 552 and 561. Also, the inhibition in assay [1] is -7.7% (inactive) and -4.1% (inactive); in assay [3], -103% (inactive) and -50.4% (inactive); in assay [5], 1.48% (inactive) and 1.9e-07% (inactive); in [10], 6.15% (inactive) and -13.5% (inactive) and -10.9% (inactive); in assay [11] it was 8.76% (inactive); in assay [12], 17.3% (inactive). Moreover, the inhibition of aggregation in [2] is 16.2% (inactive). Moreover, the nuclei count was 109% in [2]; 115% and 103% in assay [3]. Also, the z-score in [4] (setting [13]) is -1.12 and -0.574; in [4] (setting [14]), 0.266 and 0.927; in [4] (setting [15]), -0.413 and -1.5. Besides, the fluorescence slope in assay [6] was -0.447 (inactive) and -0.51 (inactive). For the same molecule, the NADPH fluorescence slope in assay [7] was 2.3e-05 (inactive) and -4.3e-06 (inactive). Moreover, the slope in assay [8] was 0.00517 (inactive) and 0.00493 (inactive). Also, the molecule was called inactive in assay [9].
Take `CCCCc1c(O)nc(SCCN(C)C)n(-c2ccccc2)c1=O`: the cell count in [1] stood at 326. Besides, the inhibition in [1] was -8.8% (inactive); in assay [3], -40.2% (inactive); in assay [5], 12.3% (inactive); in [10] it was -12.4% (inactive); in [11], 7.92% (inactive); in assay [12] it was 1.23% (inactive). The inhibition of aggregation in assay [2] was 2.2% (inactive). The nuclei count was 94.9% in assay [2] and 96.4% in assay [3]. Moreover, the z-score in assay [4] (setting [13]) was -1.09; in [4] (setting [14]) it was 2.21; in assay [4] (setting [15]) it was 0.182. The fluorescence slope in assay [6] was -0.438 (inactive). Also, the NADPH fluorescence slope in assay [7] is -0.000152 (inactive). The slope in assay [8] is 0.00653 (inactive). Also, the molecule was called inactive in [9].
Turning to `COc1ccc(NC(=O)CSC2=C(C#N)C(c3ccco3)C3=C(CCCC3=O)N2)c(OC)c1` (stereo not given), in assay [1], the cell count turned out to be 429. For the same molecule, the inhibition in assay [1] is 1.6% (inactive); in [3], -47.9% (inactive); in assay [5], 13.4% (inactive); in [10], 26.6% (inactive); in assay [11], 17.5% (inactive); in [12], 18.8% (inactive). Besides, the inhibition of aggregation in assay [2] is -5.2% (inactive). Moreover, the values for the nuclei count in assay [2] and in [3] were 95.8% and 104%, respectively. The z-score in assay [4] (setting [13]) was -1.49; in [4] (setting [14]), 0.542; in assay [4] (setting [15]) it was 0.619. In assay [6], the fluorescence slope is -0.456 (inactive). In addition, the NADPH fluorescence slope in assay [7] is -9.4e-06 (inactive). Besides, in [8], the slope is 0.00706 (inactive). Moreover, the molecule was classed as inactive in assay [9].
On to `Cc1cc(C)n(CC(=O)n2c3c(c4ccccc42)CCCC3)n1`, for which the cell count in [1] came to 515. Also, the inhibition is -6.5% (inactive) in assay [1]; -92.5% (inactive) in assay [3]; -1.98% (inactive) in [5]; -0.753% (inactive) in assay [10]; -7.05% (inactive) in assay [11]; 1.75% (inactive) in assay [12]. In addition, in assay [2], the inhibition of aggregation was 13.5% (inactive). Besides, the nuclei count in assay [2] was determined as 99.3%; in assay [3], 130%. The z-score was -0.283 in assay [4] (setting [13]), 1.41 in assay [4] (setting [14]) and 0.335 in [4] (setting [15]). For the same molecule, in assay [6], the fluorescence slope was -0.53 (inactive). The NADPH fluorescence slope in assay [7] is -3.4e-05 (inactive). Besides, in assay [8], the slope was 0.0062 (inactive). In addition, the molecule was classed as inactive in [9].
